# Laboratory results reported in ChEMBL document CHEMBL3988442, “University of Dundee, Small-Polar-MMV Screening Library” (2021).
# Target: AMP-activated protein kinase, AMPK (Homo sapiens) (UniProt P54646+O43741+P54619+Q9UGJ0+Q9Y478+Q13131+Q9UGI9)
# Assay: AMP-dependent Kinase enzyme assay. An in vitro enzyme assay that detects ADP turnover that is directly proportional to AMPK activity. This uses naive AMPK that is activated during the assay with MK-8722
# Type: functional
# Design: scale not given: direction of the effect not stated beside the values
# Settings: 30 µM
row,Compound,Percent Effect [%]
1,COC(=O)CC1CCCCN1CC(=O)Nc1ccc(F)cc1Cl (stereo not given),8.66
2,COc1cccc(CN(C)C(C)C(=O)Nc2nc(C)c(C)s2)c1 (stereo not given),5.13
3,CCc1nc(C)c(CN2CCOC(CCCC(C)C)C2)[nH]1 (stereo not given),-6.7
4,CN(CC(O)C(F)(F)F)C(=O)Nc1cccc(Cn2cccn2)c1 (stereo not given),-3.22
5,O=C(CCCN1CCCCC1)NC(C(=O)O)c1ccc(Cl)cc1 (stereo not given),6.04
6,O=C(NCc1cccnc1N1CCCCC1)c1ccc2cc[nH]c2c1,1.26
7,Cc1ccc(-c2ccccc2CC2CNCCNC2=O)c(C)c1 (stereo not given),2.34
8,Cc1occc1C(=O)Nc1cccc(C(=O)OCC2CCCN2)c1 (stereo not given),-5.07
9,CN(Cc1cn(C2CCNCC2)nn1)CC1CCCO1 (stereo not given),3.31
10,COCCN(Cc1ccccc1)C(=O)c1cnn(C)c1C,2.02
11,COc1ccccc1OC(C)CNC(=O)c1cnc[nH]1 (stereo not given),0.827
12,CCn1c(C2CCCNC2)nn(CCn2cncn2)c1=O (stereo not given),-3.33
13,CN1CCN(CCCOc2ccccc2CN2C[C@H]3CC[C@H]2C3)CC1,-5.02
14,Cc1cc(N(C)CC2COc3ccccc3O2)nc(C)n1 (stereo not given),1.48
15,CCN(CC)S(=O)(=O)NCC1Cc2ccccc2O1 (stereo not given),-0.544
16,Cn1ccnc1CNCCNc1ncc(Cl)cc1Cl,-1.1
17,NC(=O)CN1CCC(C(=O)NCC(O)c2cccc(F)c2)CC1 (stereo not given),-5.48
18,CN(CCNC(=O)Nc1cnn(C)c1)Cc1ccc(F)cc1,0.603
19,O=C1CN(C(=O)CC2C(=O)NCCN2CC2CCCCC2)CCN1 (stereo not given),-5.33
20,COC(=O)c1ncccc1N1CCCC1,9.09
21,Cc1ccc(OCc2occc2C(=O)N2CC[C@H](CO)[C@@H](O)C2)cc1,14.2
22,COc1ccc2nc(CNC(=O)C3CC4(CCNCC4)CN3C)[nH]c2c1 (stereo not given),-3.99
23,Cc1cc(=O)n2nc(Oc3cc(Cl)cc(Cl)c3)sc2n1,-4.19
24,CNc1nc(C(=O)N2CCn3nc(C(=O)OC)cc3C2)cs1,-0.197
25,CN1CCC(N(CCc2ccccc2)C(=O)COCC2CCCO2)CC1 (stereo not given),-4.31

row,Compound,Percent Effect [%]
1,COCCC(C)NCc1ccccc1-n1ccnc1 (stereo not given),-0.71
2,CN(Cc1csc(-c2cccs2)n1)Cc1cccnc1N,3.93
3,CSc1ccc(NC(=O)Cn2cc(N)cn2)cc1,-79.3
4,c1cnc(Nc2ccc(C3CCCCN3Cc3ccncc3)cn2)nc1 (stereo not given),11.1
5,CC1(C)CN(c2cc(C3CC3)ncn2)C[C@]1(C)O,30.7
6,CC1(C)CC(C(=O)N2CCC3(CCC(=O)N(C4CC4)C3)CC2)CCO1 (stereo not given),-0.458
7,Cc1cccc(COc2ccc(C(C)NS(N)(=O)=O)cc2)c1 (stereo not given),7.65
8,CCNC(=O)[C@@H]1C[C@@H](N)CN1C(=O)c1[nH]c2ccccc2c1CC,13.5
9,CNc1ccc(C)cc1C(=O)N1CCCC2(CCNC2)C1 (stereo not given),10.4
10,COc1ccccc1OCCc1nnc(NC(=O)C2CC23CCC3)s1 (stereo not given),8.73
11,CC(=O)NCCNC(=O)c1cc(COc2ccccc2)[nH]n1,14.5
12,COc1ncccc1N(C)C(=O)Cn1cc(-c2ccccc2)nn1,-1.29
13,CN(C(=O)c1ccc(C#N)cc1)c1nnc(C2CCOC2)s1 (stereo not given),11.3
14,CCCC1(CO)CCCN(C(=O)CNC(N)=O)C1 (stereo not given),8.45
15,Cc1cc(C)c2cc(C(=O)N3CCNC(=O)C3)[nH]c2c1,1.52
16,Cc1ccc(C(=O)NC2CCN(S(C)(=O)=O)CC2)c(=O)[nH]1,1.76
17,CC(C)(C)c1ccc(-n2ncc3c2CCCC3N)cc1 (stereo not given),5.4
18,CNC(=O)C1CN(C(=O)Cc2ccc(OC)cc2)Cc2cn(C)nc21 (stereo not given),-3.48
19,Oc1cccc(CNCc2ccc(-n3cncn3)nc2)c1,2.63
20,N#Cc1ccc(NCc2cccnc2N2CCC(C(N)=O)CC2)cn1,2.13
21,N#Cc1ccc(Cl)cc1NCC1CCOC1 (stereo not given),5.95
22,CCOc1ccc(Cl)cc1CCNC(=O)Cn1ccccc1=O,16.7
23,CCC(NC(=O)NC1CCN(S(C)(=O)=O)CC1)c1cccs1 (stereo not given),-3.19
24,CCCc1cc(N(CCOC)CC(F)F)n2ncnc2n1,11.5
25,Cc1ncsc1C(=O)NCCN1CCCCCC1=O,-13.5

row,Compound,Percent Effect [%]
1,CNC(=O)CCOC(=O)c1cccc(-n2cccn2)c1,7.17
2,NCC(CO)Cc1cccc(OC(F)(F)F)c1 (stereo not given),-3.22
3,COCC[C@]1(O)CCN(CC(=O)NCc2ccccc2C)C[C@H]1C,8.23
4,CN(Cc1ccccc1-n1cccn1)C[C@@H]1CCCN2CCCC[C@H]12,-9.27
5,COc1ccc(OCc2nc3cc4c(cc3c(=O)o2)OCCCO4)cc1,-6.13
6,Cc1cc(COC(=O)[C@@H]2Cc3ccccc3CN2S(C)(=O)=O)no1,27.9
7,CCc1oc(C(=O)N[C@@H]2c3ccccc3C[C@@H]2O)cc1CN1CCCC1,4.06
8,Cc1nc(C)c(COc2ccc(S(=O)(=O)N(C)C)cc2)s1,4.6
9,OC(CNCc1nnc2ccccn12)c1ccc2c(c1)OCCCO2 (stereo not given),9.77
10,Cc1cc(C)n2c(CNCc3ccc(OC(F)F)cc3)cnc2n1,-12.4
11,CS(=O)(=O)NCCN1CCSCC1c1ccc(Cl)cc1 (stereo not given),1.33
12,OCC1(CCOc2ccccc2)CCN(c2ccc(Cl)cn2)CC1,-2.64
13,O=C(Nc1cccc(C(=O)OCC2CCCN2)c1)c1ccoc1 (stereo not given),0.474
14,Cc1cc(-c2n[nH]c3c2CN(S(=O)(=O)c2ccsc2)CC3)c(C)o1,4.26
15,COCCOCC(=O)Nc1nc2c(OC)cc(F)cc2s1,3.08
16,Cc1cc(=O)n2nc(Oc3cccc(I)c3)sc2n1,-1.18
17,CC(=O)NCc1ccc(C(=O)N2CCCc3c(F)ccc(C)c32)o1,0.928
18,Cc1cnn(C2CN(CCOc3ccccc3C#N)C2)c1,6.15
19,CC(=O)N[C@H]1CCO[C@@H](c2cccc(NC(=O)c3ccc(=O)[nH]n3)c2)C1,14.1
20,O=C(Nc1cccc(N2CCCC2)c1)N[C@H](CCO)c1ccccc1,-57.9
21,Cc1cc(C)c(C#N)c(NCCSc2nncn2C)n1,-0.426
22,COC(=O)c1ncccc1N1CCN(C(=O)CN2CCOCC2)CC1,5.94
23,CC(=O)N[C@@H]1CN(C(=O)c2cccc(C)c2)C[C@H]1O,8.23
24,c1ccc2c(NC3CCc4ncnn4C3)ncnc2c1 (stereo not given),2.92
25,CCC(C(=O)NC1(CN2CCOCC2)CCCC1)n1cccn1 (stereo not given),5.49

row,Compound,Percent Effect [%]
1,CC(NC(=O)NC1CCN(Cc2ccncc2)CC1)c1cccc(F)c1 (stereo not given),1.09
2,COC(=O)CCN(C)C(=O)c1csc(Cc2ccccc2F)n1,-2.56
3,COC(=O)C1CN(Cc2ccn(-c3ccc(F)cc3)n2)CCO1 (stereo not given),-6.99
4,Cc1ccc(F)c2c1CCCN2CC(=O)NC1CCS(=O)(=O)C1 (stereo not given),3.51
5,Cc1ccc(-c2nc(C(=O)N(C)CC(=O)N(C)C)cs2)c(C)c1,-3.64
6,CC1CN(C)CCN1C(=O)c1cccn1Cc1ccncc1 (stereo not given),1.97
7,CC1CCCCN1C(=O)COc1nc(C(C)(C)C)no1 (stereo not given),-0.675
8,O=C(CC1CCCC1)NCCS(=O)(=O)N1CCN(c2ncccn2)CC1,-1.03
9,Cc1cc(C(F)(F)F)nc(CNC(=O)CCn2cccn2)n1,12.2
10,O=C(CN1CCCC(c2ccn[nH]2)C1)N1CCCc2ccccc21 (stereo not given),-2.2
11,CN(Cc1ccc2c(c1)OCO2)Cc1cscn1,-5.54
12,Cc1cc(C(=O)N2CC[C@H](N3CCN(C)CC3)[C@H](CCCO)C2)n(C)n1,10.5
13,CN(C)c1ncccc1CNC(=O)NCC(c1cccs1)N(C)C (stereo not given),-9.48
14,COC(=O)C1CN(Cc2cc(F)ccc2Br)CCO1 (stereo not given),-6.48
15,CC1CCC(O)(CSc2nnnn2C2CC2)CC1 (stereo not given),6.07
16,CN1CCN(C(=O)C2(S(C)(=O)=O)CCCC2)Cc2ccccc21,-2.88
17,Cc1noc(CCCC(=O)N2CSCC2C(=O)NCC2CC2)n1 (stereo not given),-0.369
18,NC(=O)c1cc2c(nc1CC1CCCCO1)CCC2 (stereo not given),-4.87
19,Cc1sc2ncnc(N3CCCC3Cn3cccn3)c2c1C (stereo not given),3.42
20,O=C(CC1CCCC1)NCCS(=O)(=O)N1CCN(c2ccccn2)CC1,-2.11
21,Cc1noc(-c2ccc(N(C)Cc3cccnc3)nc2)n1,-3.84
22,COc1cccc(CCC(=O)Nc2c(C)nn(C)c2C)c1OC,15.8
23,N#CCCN(Cc1ccccn1)C(=O)c1cccc(CN2CCCC2)c1,0.67
24,O=C(c1cscn1)N1CCc2[nH]nc(Nc3ccccc3)c2C1,10.9
25,Cc1nc(C(NS(=O)(=O)N(C)C)c2ccccc2F)no1 (stereo not given),-2.57
